# Most compounds without a hit are left out; they make up all but 7.3% or so of the library.
# 3T3 cytotox: Cytotoxic Profiling in NIH 3T3 Cell Line of Diverse Libraries Using Quantitative High-Throughput Screening. NIH 3T3 viability, CellTiter-Glo ATP luminescence, 48-72 h. Potency, µM (series often up to 96.7 µM), usual class: inhibitors. 94,000 compounds, 4.3% hits; further: nearly all actives have a fitted effect of over 55% in size
#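 NIH 3T3 cells at 400 cells/well received 23 nL of compound by pintool and were incubated 48 or 72 h at 37 °C. Viability was read as ATP-coupled CellTiter-Glo luminescence.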
# IP6K1 inhibitor: Primary qHTS assay for small molecule inhibitors of Inositol hexaphosphate kinase 1 (IP6K1). 140,000 compounds, 0.81% hits. IP6K1 kinase, ADP-Glo luminescence, 2 h; stronger effect = lower value. activity change, % (series mostly up to about 58 µM). Inositol hexakisphosphate kinase 1 (Homo sapiens), Q92551; in the data active means activity change below about -25%
#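 ADP-Glo luminescence measures ADP made by human IP6K1 during a 2 h RT reaction with ATP/IP6 (mix at 1.3 mM/130 uM); top library doses 57.5 and 19.1 uM final.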
# HEK293 tox: Cytotoxic Profiling in HEK 293 Cell Line of Diverse Libraries Using Quantitative High-Throughput Screening | Potency, µM (titrated, usually from 115 µM), usual class: inhibitors | 94,000 compounds, 6.6% hits | HEK 293 viability, ATP luminescence (CellTiter-Glo), 48-72 h; further: nearly all actives have a fitted effect of over 60% in size
#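 qHTS cytotoxicity; HEK 293, 250 cells/well; compound pinned; 48 or 72 hr, 37 degree Celsius, 5% CO2, 95% humidity; CellTiter-Glo, 10 min RT; luminescence (ATP).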
# SNCA viab count: GF-AFC viability counterscreen for inhibitors of alpha-synuclein gene (SNCA) expression; HEK-293-SNCA-luc viability, GF-AFC fluorescence, 24 h; Potency, µM (top dose mostly 57.1 µM), hits mostly cytotoxic; AID 1671193, 2021; 150,000 compounds, 0.12% hits; further: nearly all actives have a fitted effect of over 30% in size
#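 HEK-293-SNCA-luc cells (1500/well) plated 24 h, then exposed 24 h to a dilution series; GF-AFC added 30 min at 37C, fluorescence 405/540 nm; normalised to medium-only and DMSO wells, Hill fit.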
# Luciferase inh: Firefly luciferase inhibition profiling of diverse chemical library using quantitative high-throughput screening. Luciferin 4-monooxygenase (Photinus pyralis), P08659. purified P. pyralis luciferase, luminescence, biochemical. Potency, µM (doses to about 115 µM), most hits filed as inhibitors. 76,000 compounds, 2.5% hits; further: nearly all actives have a fitted effect of over 65% in size
# Target sequence (P08659 whole entry, looked up): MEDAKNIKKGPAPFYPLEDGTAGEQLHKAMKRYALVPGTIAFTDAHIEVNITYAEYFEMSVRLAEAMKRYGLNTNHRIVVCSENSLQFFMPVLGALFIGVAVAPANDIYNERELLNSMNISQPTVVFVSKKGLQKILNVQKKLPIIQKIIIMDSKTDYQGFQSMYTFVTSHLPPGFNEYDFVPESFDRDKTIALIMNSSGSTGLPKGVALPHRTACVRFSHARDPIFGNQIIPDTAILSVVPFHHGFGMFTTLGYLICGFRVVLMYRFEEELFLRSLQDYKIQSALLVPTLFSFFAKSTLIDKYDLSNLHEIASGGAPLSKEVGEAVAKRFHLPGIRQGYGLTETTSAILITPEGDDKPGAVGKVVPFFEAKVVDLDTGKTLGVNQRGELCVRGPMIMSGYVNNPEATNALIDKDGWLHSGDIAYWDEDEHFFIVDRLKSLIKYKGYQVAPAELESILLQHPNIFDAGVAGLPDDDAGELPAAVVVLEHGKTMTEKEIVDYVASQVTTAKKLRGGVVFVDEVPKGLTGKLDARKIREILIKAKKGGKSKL
#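 Purified P. pyralis luciferase (10nM final) in 50mM Tris acetate pH 7.5, 10mM Mg acetate, 0.01% Tween-20, 0.05% BSA with 10uM D-luciferin and 10uM ATP. Compounds titrated qHTS. Luminescence imaged on CCD.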
# SNCA expr inh: Primary qHTS assay for inhibitors of alpha-synuclein gene (SNCA) expression; Potency, µM (doses to about 57.2 µM), usual class: inhibitors; HEK-293 SNCA-luciferase knock-in, luminescence, 24 h; 140,000 compounds, 0.17% hits; further: nearly all actives have a fitted effect of over 45% in size
# A number is an active result; . = inactive; ? = inconclusive; / = not tested or not shown; ! = not confirmed by another sample; [ ] = dose if it differs, or a comment. Unless noted, the call rests on the fitted dose curve; in most records, active means well fitted curve in the direction sought with a large enough effect; inconclusive means small, poorly fitted or top-dose-only effect, or another doubt; inactive means no such curve, though single readings can be large; an effect the other way counts as inactive or inconclusive.
SMILES,3T3 cytotox,IP6K1 inhibitor,HEK293 tox,SNCA viab count,Luciferase inh,SNCA expr inh
O=C(NC1CC1)c1ccc(CC2CCN(C(=O)c3ccc4ccccc4n3)CC2)cc1,?,.,?,.,.,.
Cc1cc(C(=O)Nc2cccc(-c3nnc4n3CCCC4)c2)n[nH]1,.,.,.,.,.,.
COc1ccccc1-c1cccc(CN2CCC(NC(=O)Cc3ccc(F)cc3)CC2)c1,31.6µM,.,?,.,/,.
c1ccc(CCN2CCNc3cc(-c4cn[nH]c4)ncc3C2)cc1,89.1µM,.,?,?,.,.
Cc1ccc(C(=O)N2CCc3[nH]nc(C(=O)NCCCc4ccccc4)c3C2)cc1C,?,.,?,.,/,?
COc1ccc(C)cc1NC(=O)N1CCCC1c1nncn1C1CCCC1 (configuration not stated),31.6µM,.,.,.,.,.
CCCCn1c(=O)c(C(=O)NCc2ccccc2)nc2cccnc21,?,.,?,.,/,.
O=C(Nc1ccccc1)c1nc2c(o1)CCN(Cc1ccc(F)c(Cl)c1)CC2,?,.,?,.,8.91µM,.
COc1ccc(-c2cc(N3CCCN(C(=O)c4cc(OC)cc(OC)c4)CC3)n[nH]2)cc1,.,.,?,.,.,.
O=C(C1CCCC1)N1CCC2(CC1)CC(N(Cc1ccc(F)cc1)C1CC1)CCO2 (configuration not stated),?,.,?,.,.,.
C[C@H]1[C@@H]2[C@H]3OC(=O)[C@@H](C)[C@@H]3CC[C@@]2(C)CC[C@@H]1NC(=O)c1ccccn1,.,.,100µM,.,.,.
Cc1cccc(CN2CC[C@@H]3OCC(=O)N(Cc4ccccc4)[C@H]3CC2)c1,100µM,.,100µM,.,.,.
O=[S+]([O-])(NC1CCN(Cc2cccc(-c3cccs3)c2)CC1)c1cccc(C(F)(F)F)c1,8.9µM,.,?,?,/,?
COc1ccccc1CNC(=O)c1ccc(Cn2ccn3nc4c(c3c2=O)CCCC4)cc1,?,.,?,.,.,?
CCc1ccccc1OCC(=O)c1ccc2c(c1)N(CC(=O)Nc1ccc(F)cc1)C(=O)CO2,32µM,.,40µM,?,.,?
O=C1CO[C@H]2CCN(Cc3cccc(OC(F)(F)F)c3)CC[C@@H]2N1Cc1ccccc1,?,.,50µM,.,.,.
O=C(NCc1ccccc1F)c1ccc2c(c1)CN(Cc1ccccc1F)CCO2,?,.,45µM,?,/,.
CCOc1ccc(C(=O)N2CCC3(CC2)C(=O)N(C)c2ccccc23)cc1OCC,?,.,?,.,.,?
COc1ccc(F)cc1-c1cccc(C(=O)NCCNC(=O)c2ccc(Cl)cc2)c1,?,.,44.7µM,.,/,.
CNC(=O)[C@@H]1C[C@H](n2cc(C(C)(C)NC(=O)c3ccccc3OC)nn2)CN1,.,.,.,.,.,.
COc1ccccc1CNC(=O)C[C@@H]1CCNC[C@@H]1Cc1cc(-c2ccccc2)on1,79.4µM,.,63.1µM,.,.,.
COc1ccc(-c2ccc3c(n2)CN(Cc2ccccc2)C(=O)CO3)cc1F,79µM,.,79µM,.,.,.
Cc1cc(C)cc(-c2ccc(C(=O)NCCCn3ccnc3C(C)C)cn2)c1,?,.,?,.,.,.
CC1(CNc2ccccc2)COc2ccc(C(=O)NCCOc3ccccc3)cc2N1 (configuration not stated),31.6µM,.,39.8µM,.,?,.
CC(C)C[C@@H]1N[C@H](C(=O)NCc2cccs2)Cc2c[nH]c3cccc1c23,39.8µM,.,39.8µM,.,.,.
SMILES,3T3 cytotox,IP6K1 inhibitor,HEK293 tox,SNCA viab count,Luciferase inh,SNCA expr inh
CN1CCC2(C1)CN(CC1CC1)c1ccc(C(=O)Nc3ccccc3)cc12 (configuration not stated),?,.,?,.,?,.
COc1ccc(C(=O)N2CCOCC3(CN(Cc4cccc(C#N)c4)C3)C2)cc1OC,79µM,.,?,.,.,.
O=Cc1ccccc1-c1ccc(OC(F)(F)F)cc1,?,.,.,.,/,.
COc1ccc(-c2cc(N3CCN(C(=O)c4cc5ccccc5[nH]4)CC3)n[nH]2)cc1,20µM,.,28µM,.,?,.
CC(=O)Nc1cccc(-c2ccnc(-c3nnc(C)n3CCN3CCOCC3)c2)c1,?,.,.,.,.,.
Cc1ccsc1C(=O)NC1CCN(c2cc(-c3ccc(Cl)cc3)[nH]n2)C1 (configuration not stated),?,.,50µM,.,.,.
COc1ccc(C(=O)N2CC(n3cc(COCC4CC4)nn3)C2)c(OC)n1,.,.,.,.,/,.
COc1ccc(S(=O)(=O)N2CCc3c(C(=O)NCCN(C)C)cccc32)cc1,?,.,?,.,?,?
COc1ncccc1-c1cnc2n[nH]c(-c3ccc4c(c3)OCO4)c2n1,44.7µM,.,44.7µM,.,.,?
CC(C)(C)CC(=O)Nc1nc2c(s1)C[C@@H]1[C@](C)(CO)[C@H](O)CC[C@@]1(C)[C@@H]2CC(=O)N1CCC(C(N)=O)CC1,.,.,.,.,.,.
COc1cccc(C(=O)N2CCC(c3nn(-c4ccccn4)c(=O)[nH]3)CC2)c1,.,.,.,.,/,.
CCCn1cc(-c2ccnc(NC3CCN(Cc4ccccn4)CC3)n2)c(C)n1,?,.,28.2µM,.,.,?
COc1ccc(F)cc1-c1cccc(C(=O)NCCNC(=O)Nc2ccc(Cl)cc2)c1,31.6µM,.,?,.,/,.
CC1(c2ccccc2)N(Cc2ccccc2)C(=O)OC12CCN(Cc1c[nH]c3ccccc13)CC2 (configuration not stated),22µM,.,28µM,?,.,?
COc1cc(CNC2CCCCCCC2)ccc1OCC(O)CN1CCSCC1 (configuration not stated),79.4µM,.,?,.,.,.
Cc1noc(-c2ccc3c(c2)OCO3)c1C(=O)NCCC(c1ccccc1)c1ccccc1,?,.,22.4µM,.,.,.
C#CCN(C)C(=O)[C@@H]1CCCN1C1(C(=O)NC)CCCCC1,.,.,.,.,.,.
COCCN1C(=O)[C@@H]2C[C@@H](CN2Cc2ccccn2)Oc2ccccc21,?,.,?,.,.,.
OCC1CN(Cc2ccc(C(F)(F)F)cc2)CC12CCNCC2 (configuration not stated),.,.,?,.[12.5 µM],.,?
Fc1ccc(NC(=S)N[C@H]2CO[C@H]3[C@@H]2OC[C@@H]3n2nnnc2Oc2ccc3c(c2)OCO3)cc1,?,.,.,.,.,.

# Compound activity deposited in PubChem by National Center for Advancing Translational Sciences (NCATS).
